13 compounds from PubChem BioAssay can be followed below.

For some of these results: Measured potencies and affinities stand elsewhere. Calls of active or inactive are those of the source.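 How the source made its calls, unless noted: active means primary screen active and over 50% activation in each of two duplicate runs; inactive means the rest.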

Assay [1] concerns TRPC4 beta (transient receptor potential cation channel C4), mouse. The experiment in a line: TRPC4 cation channel opening, retest – cell-based, Fluo4 calcium, HEK293 TRPC4beta/mu-opioid, duplicates, 10 µM, confirmation (AID 2426;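 active means fluorescence ratio normalized to control raised more than 50% in primary screen plus both repeat runs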;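 on activation: percent rise of integrated ratio over buffer wells lacking compound which define 0%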). Conditions: Fluo4 calcium fluorescence, at 10 µM; hits give high values.
In assay [2] the test system is transient receptor potential cation channel C4 beta (TRPC4), mouse. Description: TRPC4 cation channel opening, second retest – cell-based, second round, Fluo4, HEK293 TRPC4beta/mu-opioid, 1 µM, confirmation (AID 2461).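 On activation: 0% = wells without test compound as baseline of integrated fluorescence ratio.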 Conditions: Fluo4 calcium fluorescence, at 1 µM; hits give high values.
The subject of assay [3] is TRPC4 (transient receptor potential cation channel C4 beta), mouse. The experiment in a line: potentiation of DAMGO EC20 TRPC4 response – cell-based, second round, Fluo-4, HEK293 TRPC4beta/mu-opioid, 1 µM, confirmation (AID 2554;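 active means primary screen hit whose fluorescence ratio, in both repeats, exceeds the weak agonist control mean by 3 SD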). Conditions: DAMGO EC20, Fluo-4 calcium flux, at 1 µM; hits give high values. On the technique in general: Calcium flux is commonly read through the fluorescence of an indicator in the cells.

The test system of assay [4] is TRPC4 beta (transient receptor potential cation channel C4), mouse. The experiment in a line: potentiation of DAMGO EC20 TRPC4 response – cell-based, Fluo-4, HEK293 TRPC4beta/mu-opioid, confirmation (AID 2555;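 active means primary screen hit whose calcium fluorescence ratio, in both repeats, exceeds the weak agonist control mean by 3 SD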). The conditions noted are these: DAMGO EC20, Fluo-4 calcium flux, at 10 µM; hits give high values.
Assay [5] deals with Short transient receptor potential channel 4 (Mus musculus) (UniProt Q9QUQ5). Description: blockers of DAMGO-evoked TRPC4 calcium flux – cell-based, Fluo4, HEK293 TRPC4beta/mu-opioid, confirmation (AID 2636;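 active means calcium signal cut by more than 3 SD below the full-agonist control yet still positive, in both repeats and the earlier primary screen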). The conditions noted are these: at 10 µM; hits give high values.
Chain of Short transient receptor potential channel 4 (Mus musculus) (Q9QUQ5 whole entry, looked up): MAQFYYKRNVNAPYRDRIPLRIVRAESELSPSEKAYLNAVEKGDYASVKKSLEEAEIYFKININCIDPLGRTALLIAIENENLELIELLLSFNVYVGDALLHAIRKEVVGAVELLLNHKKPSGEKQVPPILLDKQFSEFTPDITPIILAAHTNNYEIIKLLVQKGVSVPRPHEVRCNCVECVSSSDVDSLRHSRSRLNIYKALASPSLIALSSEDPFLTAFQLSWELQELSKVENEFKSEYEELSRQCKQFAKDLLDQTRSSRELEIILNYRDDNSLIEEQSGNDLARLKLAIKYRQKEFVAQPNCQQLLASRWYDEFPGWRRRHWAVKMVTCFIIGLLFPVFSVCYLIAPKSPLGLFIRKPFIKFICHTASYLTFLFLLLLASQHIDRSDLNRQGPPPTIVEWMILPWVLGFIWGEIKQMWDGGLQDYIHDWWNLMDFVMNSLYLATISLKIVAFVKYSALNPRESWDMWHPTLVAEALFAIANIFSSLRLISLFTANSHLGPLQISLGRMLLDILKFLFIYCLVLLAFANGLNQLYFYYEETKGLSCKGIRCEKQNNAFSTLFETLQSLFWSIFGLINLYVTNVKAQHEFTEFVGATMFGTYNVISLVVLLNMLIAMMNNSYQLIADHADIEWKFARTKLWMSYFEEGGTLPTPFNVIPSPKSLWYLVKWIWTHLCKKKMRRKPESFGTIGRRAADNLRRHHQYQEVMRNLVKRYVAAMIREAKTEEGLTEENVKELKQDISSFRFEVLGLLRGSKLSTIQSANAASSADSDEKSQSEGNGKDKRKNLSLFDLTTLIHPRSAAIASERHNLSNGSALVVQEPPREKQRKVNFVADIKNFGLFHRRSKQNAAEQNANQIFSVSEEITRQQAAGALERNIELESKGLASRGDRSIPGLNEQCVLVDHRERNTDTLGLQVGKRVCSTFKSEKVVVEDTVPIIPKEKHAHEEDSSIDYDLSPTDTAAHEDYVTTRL
The target is the same in assay [6]. Description: blockers of DAMGO-evoked TRPC4 calcium flux – cell-based, second round, Fluo4, HEK293 TRPC4beta/mu-opioid, 1 µM, confirmation (AID 2637;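 active means calcium signal ratio cut to more than 3 SD under the fully stimulated control mean yet still positive, in both repeats and the primary screen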). Conditions: at 1 µM; hits give high values.
The target is the same in assay [7]. The experiment in a line: potentiation of DAMGO-evoked TRPC4 calcium signal – cell-based, HEK293 TRPC4/mu-opioid, Fluo-4 calcium, EC20 DAMGO, dose response (AID 434941;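 active means earlier screen potentiator hit that boosts the TRPC4 ion channel at some dose, with a dose response; inactive means no potentiation, no dose response, or not a prior hit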;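 further: calcium entry triggered by an EC20 dose of DAMGO at the co-expressed mu-opioid receptor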).
For assay [8] the target is unchanged. Description: block of DAMGO-driven TRPC4 calcium entry – cell-based, HEK293 TRPC4/mu-opioid, Fluo-4 calcium, dose response (AID 434942;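 active means primary screen inhibitor hit that blocks the TRPC4 channel at some tested dose, yielding a dose curve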).
Assay [9] concerns the target Short transient receptor potential channel 6 (Mus musculus) (UniProt Q61143). Description: TRPC6 blockade by TRPC4 inhibitor hits – cell-based, HEK293, membrane potential dye, duplicate, selectivity assay for TRPC4 inhibitor project, confirmation (AID 434948;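 active means active in primary screen and both duplicates, each dropping signal beyond three positive-control SD with fluorescence still positive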). The conditions noted are these: HEK293 TRPC6, membrane potential dye fluorescence, at 10 µM, stimulated with maximal-effect acetylcholine; hits give high values.

The target is the same in assay [10]. Description: TRPC6 opening by TRPC4 activator hits – cell-based, HEK293, membrane potential dye, duplicate, selectivity assay for TRPC4 activator project, confirmation (AID 434950;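 active means membrane potential signal rise above negative control mean plus 3 SD in both duplicates, also active in the earlier TRPC4 screen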;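 on activation: 0% = buffer only wells and 100% = acetylcholine maximal-effect wells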). The conditions noted are these: HEK293 TRPC6, membrane potential fluorescence, at 10 µM; activation: hits give high values; outcome: activation.
For assay [11] the target is unchanged. Description: positive modulators of mouse TRPC6 channel – HEK293 cells, membrane potential dye, duplicate, selectivity assay for TRPC4 potentiator project, confirmation (AID 434952;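 active means compound raising the membrane signal above positive-control mean plus 3 SD in both repeats, and a primary screen hit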). The conditions noted are these: HEK293 TRPC6, membrane potential dye fluorescence, at 10 µM, maximal acetylcholine added after compound; hits give high values.
Assay [12] concerns the target Short transient receptor potential channel 4 (Mus musculus) (UniProt Q9QUQ5). Description: calcium flux activators in TRPC4/5HT1a cells, counter-screen for TRPC4 activator project, cell-based, second counter screen, HEK293 TRPC4/5HT1a, Fluo-4 (AID 434977;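 active means calcium signal rise above buffer-control mean plus 5 SD in both duplicates, and also a hit in the primary screen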;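 on activation: plate controls were assay buffer for no effect and maximal serotonin response for full effect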). Conditions: Fluo-4 calcium flux, at 10 µM; hits give high values.
Assay [13] is described as follows: serotonin-gated TRPC4 signal block – cell-based, second counter screen, HEK293 TRPC4/5HT1a, Fluo-4, counter-screen for TRPC4 inhibitor project, confirmation (AID 434978;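 active means primary screen active whose calcium signal fell more than 3 SD beyond the full-serotonin control mean in both duplicate plates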;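 further: serotonin given first at submaximal then at maximal dose after compound preincubation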). Conditions: Fluo-4 calcium flux, at 10 µM, serotonin added to trigger calcium flux; hits give high values. (In general: A counterscreen serves to expose hits that act by an unwanted route or on another target.)

Assay [14] has as its system TRPC4 (mouse), co-expressed with 5HT1a in HEK293. Description: enhancement of serotonin-evoked TRPC4 response – cell-based, second counter screen, HEK293 TRPC4/5HT1a, Fluo-4, counter-screen for TRPC4 potentiator project, confirmation (AID 434979;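 active means signal rise over 3 SD above mean of control wells given weak agonist, in both repeats and first screen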). Conditions: Fluo-4 calcium flux, at 10 µM, serotonin added at its EC20 dose; hits give high values.
Assay [15] is described as follows: nonspecific calcium rise without TRPC4 – cell-based, HEK293 mu-opioid receptor line, counter-screen for TRPC4 activator project, confirmation (AID 449723;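 active means hit in primary screen, with calcium signal over 5 SD above buffer well mean in both duplicates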;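 further: counter screen cells carry the mu-opioid receptor alone and lack TRPC4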). The conditions noted are these: HEK293 mu-opioid cells, Fluo-4 calcium fluorescence, at 10 µM; hits give high values.
The nature of assay [16]: nonspecific potentiation of DAMGO calcium response – cell-based, HEK293 mu-opioid receptor line, counter-screen for TRPC4 allosteric potentiator project, confirmation (AID 449724;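 active means calcium signal rise more than 3 SD above the low-dose agonist control mean, in both duplicate plates and the primary screen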;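 further: HEK293 cells carrying mu-opioid receptor only with no TRPC4 channel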). Conditions: HEK293 mu-opioid receptor cells, Fluo-4 calcium flux, at 10 µM, compound added before EC20 DAMGO stimulus; hits give high values.

Chain of Short transient receptor potential channel 6 (Mus musculus) (Q61143 whole entry, looked up): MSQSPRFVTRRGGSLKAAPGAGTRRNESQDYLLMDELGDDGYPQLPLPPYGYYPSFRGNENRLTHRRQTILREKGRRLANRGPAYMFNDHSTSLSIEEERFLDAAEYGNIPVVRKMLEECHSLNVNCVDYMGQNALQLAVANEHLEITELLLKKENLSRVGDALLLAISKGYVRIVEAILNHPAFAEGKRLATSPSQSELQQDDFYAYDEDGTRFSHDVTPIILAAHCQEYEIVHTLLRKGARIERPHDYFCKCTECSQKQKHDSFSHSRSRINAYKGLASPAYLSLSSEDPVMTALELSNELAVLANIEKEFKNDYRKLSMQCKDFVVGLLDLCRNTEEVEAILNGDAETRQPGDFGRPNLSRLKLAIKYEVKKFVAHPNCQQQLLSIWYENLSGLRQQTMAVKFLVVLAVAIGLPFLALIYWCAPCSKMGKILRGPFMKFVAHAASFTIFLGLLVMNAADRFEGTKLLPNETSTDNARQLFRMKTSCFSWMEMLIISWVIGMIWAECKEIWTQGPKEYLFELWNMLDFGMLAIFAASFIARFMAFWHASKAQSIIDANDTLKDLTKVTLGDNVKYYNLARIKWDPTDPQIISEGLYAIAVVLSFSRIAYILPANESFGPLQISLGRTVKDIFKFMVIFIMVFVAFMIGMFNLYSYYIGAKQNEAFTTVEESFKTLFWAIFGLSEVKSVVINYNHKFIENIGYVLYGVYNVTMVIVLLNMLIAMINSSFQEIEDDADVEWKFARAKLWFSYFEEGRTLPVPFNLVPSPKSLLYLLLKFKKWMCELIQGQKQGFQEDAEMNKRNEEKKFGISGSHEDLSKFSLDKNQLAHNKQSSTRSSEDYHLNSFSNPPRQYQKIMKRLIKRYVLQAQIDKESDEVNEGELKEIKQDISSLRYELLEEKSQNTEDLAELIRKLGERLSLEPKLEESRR

As for `Cc1onc(-c2ccccc2Cl)c1C(=O)N1CCN(C/C=C/c2ccccc2)CC1`, the values for the activation in assay [1] and in assay [10] were 190% (active) and 38.5% (active), respectively. In addition, the outcome in assay [2], in [3], in [4], in [5], in assay [6] and in assay [7] was inactive. Besides, the outcome in assay [8], in [9], in assay [11], in assay [12], in assay [13] and in [14] was inactive. Further, the result in assay [15] and in [16] was inactive.

As for `CC1(C(=O)NC(=S)NNC(=O)c2ccncc2)CCCCC1`, the values for the activation in assay [1] and in assay [12] were 197% (active) and 101% (active), respectively. For the same compound, the result in [2], in assay [3], in assay [4], in assay [5], in [6] and in [7] was inactive. The outcome in assay [8], in [9], in [10], in [11], in [13] and in assay [14] was inactive. In addition, the outcome in assay [15] and in assay [16] was inactive.

Take `CN(CCc1ccccn1)C(=S)Nc1cccc(S(=O)(=O)N(C)C)c1`: the activation in assay [1] is 111% (active); in assay [12], 53.6% (active). Also, the outcome in assay [2], in assay [3], in assay [4], in [5], in assay [6] and in assay [7] was inactive. Moreover, the outcome in [8], in assay [9], in assay [10], in [11], in assay [13] and in assay [14] was inactive. The result in [15] and in assay [16] was inactive.

In the case of `CC(C)C1CC(CCNCc2ccc(N(C)C)cc2)(c2ccccc2)CCO1` (stereo not drawn), the activation is 185% (active) in assay [1], 29% (active) in assay [10] and 31.2% (active) in [12]. Also, the result in assay [2], in assay [3], in assay [4], in assay [5], in assay [6] and in [7] was inactive. For the same compound, the outcome in assay [8], in assay [9], in [11], in [13], in assay [14] and in assay [15] was inactive. The result in [16] was inactive.

On to `COc1ccccc1/C=C/CN1CCCC(CCC(=O)NCc2ccc(F)c(F)c2)C1` (stereo not drawn), for which the activation in assay [1] was 92% (active); in [2] it was 79% (active); in assay [10] it was 43.5% (active); in assay [12] it was 35.2% (active). Further, the result in assay [3], in [4], in [5], in assay [6], in assay [7] and in assay [8] was inactive. The call in assay [9], in assay [11], in [13], in assay [14], in [15] and in assay [16] was inactive.

For the compound `O=[N+]([O-])c1cc(C(F)(F)F)ccc1N1CCCNCC1`, the activation in assay [1] is 77% (active); in assay [12] it was 30.2% (active). For the same compound, the result in assay [2], in assay [5], in [6], in assay [7], in assay [8] and in [9] was inactive. For the same compound, the call in assay [10], in assay [11], in assay [13], in [15] and in [16] was inactive. The potentiation was 21% (active) in [3], 26% (active) in [4] and 30.6% (active) in assay [14].

As to `O=C(CC1C(=O)NCCN1Cc1ccccc1C(F)(F)F)NCCc1ccccn1` (stereo not drawn), the figures for the activation in assay [1] and in assay [12] were 106% (active) and 26.7% (active), respectively. The result in assay [2], in assay [3], in assay [4], in [5], in assay [6] and in [7] was inactive. Moreover, the result in assay [8], in assay [9], in [10], in [11], in assay [13] and in [14] was inactive. Besides, the result in assay [15] and in assay [16] was inactive.

Consider `O=C(O)C1C2C=CC(C2)C1C(=O)NC1CCN(Cc2ccccc2)CC1` (stereo not drawn), for which the activation was 155% (active) in assay [1], 32% (active) in assay [10] and 44.3% (active) in assay [12]. In addition, the outcome in assay [2], in [3], in assay [4], in assay [5], in assay [6] and in assay [7] was inactive. Also, the outcome in [8], in [9], in [11], in assay [13], in [14] and in assay [15] was inactive. For the same compound, the result in assay [16] was inactive.

As to `CCC1CCCCN1S(=O)(=O)c1ccc(C(=O)N(CCCN(C)C)c2nc3cc4c(cc3s2)OCO4)cc1` (stereo not drawn), the figures for the activation in [1] and in assay [12] were 191% (active) and 23.1% (active), respectively. The outcome in [2], in assay [3], in assay [4], in assay [5], in [6] and in assay [7] was inactive. Also, the result in [8], in assay [9], in assay [10], in assay [11], in assay [13] and in assay [14] was inactive. The result in [15] and in assay [16] was inactive.

With `COc1ccc(C(CNC(=O)c2cccc(Br)c2)N2CCCC2)cc1` (stereo not drawn), the outcome in assay [1], in assay [2], in [3], in [4], in [5] and in [6] was inactive. The result in assay [7], in assay [8], in assay [9], in [11], in assay [12] and in assay [13] was inactive. The result in assay [14], in assay [15] and in assay [16] was inactive. Moreover, the activation in assay [10] is 61.5% (active).

Turning to `CCCCC(=O)NC(=S)NNC(=O)c1ccc(Cl)cc1Cl`, the activation in assay [1] was 196% (active); in assay [10] it was 31.5% (active); in assay [12] it was 76.5% (active); in assay [15], 43.7% (active). Also, the outcome in [2], in [3], in assay [4], in assay [5], in assay [6] and in [7] was inactive. Moreover, the outcome in assay [8], in assay [9], in assay [11], in assay [13], in assay [14] and in assay [16] was inactive.

For `COc1ccc(CSCCN)cc1Cl`, the activation was 108% (active) in assay [1] and 27.1% (active) in [12]. Besides, the outcome in assay [2], in assay [3], in [4], in assay [5], in assay [6] and in assay [7] was inactive. Besides, the outcome in assay [8], in [9], in assay [10], in [11], in assay [13] and in [14] was inactive. Besides, the outcome in [15] and in [16] was inactive.

In the case of `CCCCN1/C(=C/c2ccc3ccccc3[n+]2CC)Sc2ccccc21`, the figures for the activation in assay [1], in assay [12] and in [15] were 412% (active), 154% (active) and 271% (active), respectively. Besides, the result in [2], in assay [3], in [4], in [5], in [6] and in [7] was inactive. In addition, the outcome in assay [8], in assay [9], in assay [10], in assay [11], in assay [13] and in assay [14] was inactive. In [16], the result was inactive.
